The record followed here is PubChem BioAssay (NCI).

This is part of a sample that, as a whole, favours compounds with a hit. Of some 83,000 tested, about 20% had one in any assay.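 Cell lines were cultured in 96-well plates, exposed to a single compound concentration, and assessed for percent growth 48 hours later.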 Unmarked numbers belong to inactive results. The source made the active and inactive calls. The calls were made as follows: active = growth percent below 10; inactive = the rest.

Holding throughout (experiment): NCI-60 one-dose screen, 48 h (100 = growth as untreated, 0 = no growth, -100 = all killed)
Common to all, as to details: 10 µM unless noted

Test [1] has as its system HCT-15 colon.
In test [2] the test system is HT29 colon.
Test [3] concerns SNB-75 CNS.
In test [4] the test system is SNB-19 CNS.
Test [5] concerns U251 CNS.
Test [6] concerns PC-3 prostate.
Test [7] deals with SK-MEL-5 melanoma.
Test [8] relates to UACC-62 melanoma.
The test system of test [9] is LOX IMVI melanoma.
Test [10] deals with SK-MEL-28 melanoma.
Test [11] has as its system SK-MEL-2 melanoma.
For test [12], the system named is EKVX NSCLC.
The subject of test [13] is SN12C renal.
For test [14], the system named is UO-31 renal.
Test [15] has as its system TK-10 renal.
In test [16] the test system is ACHN renal.
For test [17], the system named is A498 renal.
Test [18] deals with CCRF-CEM leukemia.
Test [19] has as its system MOLT-4 leukemia.
The subject of test [20] is SR leukemia.

For `COc1ccc2[nH]c(-c3ccccc3)c(C=C(C#N)C#N)c2c1`, the growth is 36.3% in [1]; 17.2% in [2]; -5.72% (active) in test [3]; 73.2% in test [4]; 35.2% in [5]; 13.2% in [6]. In addition, the growth in [7] is 8.94% (active); in [8], 22.1%; in test [9], 42.6%; in test [10], 44%; in test [11] it was 24.1%; in test [12], 33.3%. Also, the growth in test [13] was 59%; in [14], 53.1%; in [15] it was 41.5%; in test [16], 54.2%; in test [17] it was 21%; in [18], 2.26% (active). Moreover, the growth in test [19] was 0.472% (active); in test [20], -5.05% (active).
On to `C1=CC2=CC=C3C=CC=C4C(c5nc6c7ccccc7c7ccccc7c6[nH]5)=CC(=C1)C2C34` (stereo not given), for which the growth is 90.8% in test [1]; 102% in test [2]; 102% in test [3]; 103% in [4]; 104% in [5]; 78.8% in test [6]. The growth in test [7] is 101%; in test [8] it was 61.6%; in test [9], 86.3%; in [10], 107%; in [11] it was 123%; in test [12], 93.5%. Also, the growth is 94.6% in test [13]; 62.8% in test [14]; 127% in test [15]; 89.6% in [16]; 63.7% in [17]; 89.7% in test [18]. For the same compound, the growth in [19] is 73.3%; in [20] it was 76.3%.
For the compound `COc1cc(C2=NN(C=O)C(c3cccc(Nc4ccnc5cc(C(F)(F)F)ccc45)c3)C2)cc(OC)c1OC` (stereo not given), the growth in [1] is 49.2%; in test [2], 15.3%; in test [3], 77.7%; in test [4] it was 64.2%; in test [5], 55.8%; in test [6] it was 31.7%. Further, the growth was 43% in test [7]; 75.4% in test [8]; 43.1% in test [9]; 50.6% in test [10]; 70.7% in [11]; 61.5% in [12]. Further, the growth was 62.4% in test [13]; 37.6% in test [14]; 46.5% in [15]; 65.5% in [16]; 65.4% in [17]; 37.5% in [18]. Besides, the growth in [19] was 21.5%; in [20] it was 32.3%.
As to `COC1=CC=CC2(OC)C3(O)CCCc4cccc(c43)N3C(=O)COC132` (stereo not given), the growth in [1] was 103%; in test [2], 97.2%; in test [3], 84.2%; in test [4], 101%; in [5], 97.3%; in [6], 95.4%. Besides, the growth in [7] is 104%; in test [8], 92%; in test [9] it was 97.7%; in test [10] it was 111%; in test [11] it was 93.9%; in [12], 98.6%. Moreover, the growth in test [13] was 101%; in [14] it was 82.1%; in test [15], 96.7%; in test [16] it was 105%; in test [17] it was 98.4%; in test [18], 94.8%. The growth in [19] is 97.8%; in test [20] it was 109%.
On to `Cc1nnc(/N=C2\NC(=O)/C(=C/c3ccc(N(C)C)cc3)S2)s1`, for which the growth was 47.7% in test [1]; 106% in [2]; 67.5% in [3]; 80.1% in test [4]; 72.1% in test [5]; 57.8% in test [6]. The growth is 42.7% in test [7]; 74.9% in test [8]; 64.6% in [9]; 69.2% in test [10]; 83.1% in test [11]; 82.8% in [12]. The growth was 83.8% in test [13]; 70.6% in test [14]; 87.3% in test [15]; 71.8% in [16]; 67% in test [17]; 62.6% in test [18]. Besides, the results for the growth in test [19] and in test [20] were 80.8% and 44.2%, respectively.
Consider `N#Cc1ccc(N2Cc3cc(Cl)ccc3OC3=C2C(=O)N(Cc2ccccc2)C3=O)cc1`, for which the growth is -44.9% (active) in test [1]; -47.3% (active) in test [2]; 29.9% in test [3]; 69.1% in test [4]; -31.7% (active) in test [5]; 21.9% in test [6]. Moreover, the growth is -31.5% (active) in [7]; -35.5% (active) in test [8]; -91.6% (active) in [9]; -44.4% (active) in [10]; -38.7% (active) in test [11]; 43.8% in [12]. Moreover, the growth is -39.5% (active) in test [13]; -90.5% (active) in [14]; -66.3% (active) in test [15]; -85.6% (active) in [16]; 129% in test [17]; -9.47% (active) in test [18]. The figures for the growth in test [19] and in test [20] were -24.7% (active) and -25.7% (active), respectively.
For `C=CCn1c(SCC(=O)Nc2ccc(C(=O)/C=C/c3cc(OC)c(OC)c(OC)c3)cc2)nnc1-c1ccc(Cl)cc1`, the growth is -1.47% (active) in [1]; -43.1% (active) in [2]; 20.1% in test [3]; 35.2% in test [4]; -3.31% (active) in test [5]; 28.3% in test [6]. The growth was 9.64% (active) in test [7]; 22.1% in test [8]; -22.4% (active) in [9]; 59% in test [10]; 26.3% in test [11]; 21.6% in test [12]. Also, the growth in test [13] was 27.9%; in test [14] it was 26.5%; in test [15], 35.9%; in [16], 37.4%; in test [17] it was 15.6%; in test [18] it was 6.62% (active). Moreover, the growth was 7.87% (active) in test [19] and 3.83% (active) in [20].
For the compound `CC(=O)OC[C@]12CC[C@@H](c3cn(Cc4ccc(Cn5cc([C@@H]6CC[C@]7(COC(C)=O)CC[C@]8(C)[C@H](CC[C@@H]9[C@@]%10(C)CC[C@H](OC(C)=O)C(C)(C)[C@@H]%10CC[C@]98C)[C@@H]67)nn5)cc4)nn3)[C@@H]1[C@H]1CC[C@@H]3[C@@]4(C)CC[C@H](OC(C)=O)C(C)(C)[C@@H]4CC[C@@]3(C)[C@]1(C)CC2`, the growth in test [1] was 102%; in test [2], 97.2%; in test [3] it was 105%; in test [4], 96.7%; in test [5], 103%; in [6] it was 104%. For the same compound, the growth in test [7] was 105%; in [8], 95.8%; in [9], 97.3%; in test [10] it was 99.8%; in test [11], 97%; in test [12], 104%. Moreover, the growth in test [13] is 106%; in test [14], 90.7%; in test [15] it was 95.1%; in test [16] it was 97.1%; in test [17], 105%; in [18], 102%. Also, the values for the growth in test [19] and in [20] were 97.1% and 98%, respectively.
